In ChEMBL document CHEMBL4513135, “CO-ADD screening of IQOG CSIS (Spain) compounds”:
“And” between values parts separate entries of the source, which are not always exact repeats. Equal values may be shown once. Results with a measured potency or affinity are listed apart.

Tests used:
[1] = test system: Staphylococcus aureus; settings: Concentration 32 ug.mL-1, ASSAY_TEST Inhibition of Bacterial Growth, detection method Absorption (OD600), MEDIA CAMHB, plate type 384well, NBS, CORNING #3640, time 18 hr
[2] = test system: Escherichia coli; settings: Concentration 32 ug.mL-1, ASSAY_TEST Inhibition of Bacterial Growth, detection method Absorption (OD600), MEDIA CAMHB, plate type 384well, NBS, CORNING #3640, time 18 hr

Row | Compound | Inhibition [1] [%] | Inhibition [2] [%] | Inhibition ([1]; 32 ug/mL) | Inhibition ([2]; 32 ug/mL)
1 | C#CCN(C)Cc1cc2cc(OCCCCC3CCN(Cc4ccccc4)CC3)ccc2n1C.Cl | 41 | -14.71 |  | 
2 | COc1nc(N)c(C#N)c(-c2ccccc2)c1C#N | 26.81 | -3.07 |  | 
3 | CC(C)C(=O)N/N=C/c1c[nH]c2ccccc12 | 10.48 | 9.69 |  | 
4 | COc1cc(C2c3c(nc4c(c3N)CCCC4)Oc3ccc4ccccc4c32)cc(OC)c1OC (stereo unspecified) | 14.84 | 14.05 |  | 
5 | COc1ccc(/C=C2/N=C(c3ccccc3)OC2=O)cc1OC | -19.31 | -9.68 |  | 
6 | COc1ccc(-c2cc(-c3ccccc3)c(C#N)c(N)n2)cc1 | 10.32 | -23.38 |  | 
7 | N#CC1(Br)C(=NBr)Oc2c(ccc3ccccc23)C1c1ccccc1[N+](=O)[O-] (stereo unspecified) | 52.21 | -16.66 |  | 
8 | COc1ccc(-c2c(C#N)c(=O)oc3c2ccc2ccccc23)cc1 |  |  | 29.57% and 19.64% | -26.6% and -23.12%
9 | Cn1cc(C(=O)NN)c2ccccc21 | 4.01 | 20.35 |  | 
10 | O=C1OC(c2ccccc2)=NC1=Cc1ccccc1Cl | 16.61 | 12.84 |  | 
11 | Cc1nc(Nc2ccccc2)c2cnn(-c3ccccc3)c2n1 | 6.87 | 6.44 |  | 
12 | Nc1c2c(nc3nc4ccccc4nc13)CCCC2 | 36.81 | -11.07 |  | 
13 | CC(=O)N1CC(=O)NC1=S | 18.21 | 15.12 |  | 
14 | Cl.N#Cc1c(Cl)nc(N)nc1NCCO | -0.92 | -1.11 |  | 
15 | N#C/C(=C\c1ccccc1Cl)C(=O)c1ccccc1 | 33.12 | 20.31 |  | 
16 | COc1nc2nc3c(c(N)c2cc1C#N)CCCC3 | 30.12 | -3.63 |  | 
17 | C#CCN(C)Cc1cc2cc(OCCC3CCN(Cc4ccccc4)CC3)ccc2n1C.Cl | 28.43 | -29.82 |  | 
18 | CCOC(=O)C1=C(C)OC(N)=C(C#N)C1c1cccs1 (stereo unspecified) | 8.64 | -14.26 |  | 
19 | C#CCNC(=O)c1cc2cc(OCCCC3CCN(Cc4ccccc4)CC3)ccc2[nH]1 | 18.56 | -12.4 |  | 

Row | Compound | Inhibition [1] [%] | Inhibition [2] [%] | Inhibition ([1]; 32 ug/mL) | Inhibition ([2]; 32 ug/mL)
20 | C#CCNc1nc(NCCCCC2CCN(Cc3ccccc3)CC2)c(C#N)cc1C#N | 5 | -12.03 |  | 
21 | CCOC(=O)c1c(C)nc2nc3c(c(N)c2c1-c1ccccc1OC)CCCCC3 | 5.11 | -17.67 |  | 
22 | CC1CN(C)c2c(C#N)c(-c3ccccc3)c(C#N)c(=N)n21 (stereo unspecified) | 26.27 | -6.63 |  | 
23 | C#CCNc1nc(Cl)c(C#N)c(-c2ccccc2)c1C#N | 4.06 | 10.8 |  | 
24 | COc1ccc2c(c1)cc(C(=O)O)n2C | 20.8 | -7.03 |  | 
25 | CC(=O)Nc1n[nH]c2nc(N)c(C#N)c(-c3ccccc3)c12 | 38.27 | 1.16 |  | 
26 | COc1nc(NC(C)=O)c(C#N)c(-c2ccccc2)c1C#N | 21.1 | -7.58 |  | 
27 | N#Cc1c(N)nc(N2CCC(Cc3ccccc3)CC2)c(C#N)c1-c1ccccc1 | 8.01 | -15.68 |  | 
28 | c1ccc(-c2nc3c4cnn(-c5ccccc5)c4ncn3n2)cc1 | 14.04 | 8.07 |  | 
29 | N#CC1=C(N)Oc2ccc3ccccc3c2C1c1cccc([N+](=O)[O-])c1 (stereo unspecified) | 31.47 | -6.29 |  | 
30 | C#CCN(C)c1nc(NCC2CCN(Cc3ccccc3)CC2)c(C#N)c(-c2ccccc2)c1C#N.Cl | 36.49 | -7.12 |  | 
31 | Cc1nn(-c2ccccc2)c2nc(C)n3nc(-c4ccccc4)nc3c12 | 16.28 | 8.31 |  | 
32 | COc1ccc(C2c3ccc4ccccc4c3Oc3nc4c(c(N)c32)CCCC4)c(OC)c1 (stereo unspecified) | -6.11 | -4.44 |  | 
33 | Nc1c2c(nc3c1C(c1ccc(O)cc1)c1c(ccc4ccccc14)O3)CCCC2 (stereo unspecified) | 9.54 | 9.35 |  | 
34 | COC1=C(C#N)CCC(=O)N1 | 33.45 | -6.96 |  | 
35 | O=C(COc1ccc2ccccc2c1)NNCc1c[nH]c2ccccc12 | 3.31 | 7.68 |  | 
36 | CSC1=NC2(CC2c2ccccc2)C(=O)N1C (stereo unspecified) | -3.53 | -1.26 |  | 
37 | COc1nc(N)c(C#N)cc1C#N | 18.25 | -3.66 |  | 
38 | C#CCN(C)Cc1cc2cc(OCOc3ccc4c(c3)cc(CN(C)CC#C)n4C)ccc2n1C | 15.95 | -10.88 |  | 
